Source: PubChem BioAssay
A selection: hits, their analogues and other compounds. The true share with any hit is near 10%.
Six1-Eya2 blk: Six1/Eya2 interaction inhibition; Q15475+O00167; AlphaScreen GST-Six1/His-Eya2 binding, biochemical; stronger effect = lower value; activity change, % (no concentration beside the values); hit rate 0.56% among 360,000; AID 651725; in the data active = activity change below about -65%; inconclusive = mostly about -30% to -63%
Target sequence (O00167 whole entry, looked up): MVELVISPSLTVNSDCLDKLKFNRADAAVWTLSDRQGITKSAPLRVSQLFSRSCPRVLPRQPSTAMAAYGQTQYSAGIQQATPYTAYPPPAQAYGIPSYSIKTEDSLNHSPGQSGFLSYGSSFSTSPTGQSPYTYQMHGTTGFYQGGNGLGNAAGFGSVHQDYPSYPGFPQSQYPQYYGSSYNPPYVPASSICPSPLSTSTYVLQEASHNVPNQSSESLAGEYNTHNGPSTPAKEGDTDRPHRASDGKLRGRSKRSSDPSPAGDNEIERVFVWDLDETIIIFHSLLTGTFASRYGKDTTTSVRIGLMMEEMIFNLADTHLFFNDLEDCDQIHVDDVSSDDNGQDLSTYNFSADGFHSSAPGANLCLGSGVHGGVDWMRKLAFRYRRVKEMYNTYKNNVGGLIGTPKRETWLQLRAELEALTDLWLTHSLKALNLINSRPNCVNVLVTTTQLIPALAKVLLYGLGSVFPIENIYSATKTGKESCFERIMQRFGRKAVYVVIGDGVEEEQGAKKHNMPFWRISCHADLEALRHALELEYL
Target sequence (Q15475 whole entry, looked up): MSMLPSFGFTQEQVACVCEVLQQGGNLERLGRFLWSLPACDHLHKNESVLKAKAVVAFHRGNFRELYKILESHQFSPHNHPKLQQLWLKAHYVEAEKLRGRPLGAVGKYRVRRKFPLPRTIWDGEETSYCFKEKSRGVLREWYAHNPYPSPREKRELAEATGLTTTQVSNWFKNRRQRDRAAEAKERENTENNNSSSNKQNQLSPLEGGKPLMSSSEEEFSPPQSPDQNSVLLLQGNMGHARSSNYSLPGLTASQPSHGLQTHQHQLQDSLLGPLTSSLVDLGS
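AlphaScreen with GST-Six1 and His-Eya2 (5X mix: 250 nM and 500 nM), glutathione donor and nickel acceptor beads; buffer 50 mM Tris pH 8.0, 300 mM NaCl, 1 mM TCEP; 1 h at 37 C in the dark.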
BAZ2B inh: inhibitors of human BAZ2B bromodomain | Q9UIF8 | AlphaScreen BAZ2B-H3K14Ac peptide displacement | Potency, µM (titrated, usually from 114 µM), hits mostly inhibitors | hit rate 4.4% among 360,000 | AID 504333; also: nearly all actives have a fitted effect of over 60% in size
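Compounds, titrated to a top concentration of 110 uM, were incubated 30 min at room temperature with preformed BAZ2B/acetyl-K14 H3 peptide complex (50 nM each). Proximity signal was measured by AlphaScreen after 20 min with beads.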
HP1b chromo inh: HP1-beta chromodomain-methylated histone interaction inhibition; P83916; AlphaScreen HP1-beta / biotin-H3K9me3 peptide binding; Potency, µM (highest dose often 114 µM), actives largely listed as inhibitors; hit rate 0.56% among 390,000; also: nearly all actives have a fitted effect of over 70% in size
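Compound inhibition of the preformed complex between 50 nM HP1-beta and 50 nM biotinylated H3K9me3 peptide was read by AlphaScreen. Buffer was PBS pH 7.4 with 0.01% Tween-20. Incubations ran 30 min at room temperature, with 10 ug/mL donor/acceptor beads.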
JMJD2A Tudor inh: JMJD2A Tudor domain (human) inhibition; O75164; AlphaScreen JMJD2A-Tudor / H3K4me3 peptide binding; Potency, µM (series often up to 114 µM), usual class: inhibitors; AID 504339; hit rate 4.4% among 390,000; also: nearly all actives have a fitted effect of over 50% in size
CtBP-E1A inh: inhibitors of CtBP/E1A interaction. activity change, % (no concentration beside the values). hit rate 0.49% among 340,000. AlphaScreen GST-E1A/His-CtBP binding, 1536-well; stronger effect = lower value; in the data active = activity change below about -65%; inconclusive = mostly about -30% to -63%
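In 5 uL wells, 23 nL compound meets equimolar GST-E1A and His-CtBP (5X stock 125 nM each) for 2 h, 37 °C. Beads (5X, 50 ug/mL) then 1 h, 37 °C, dark.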
G9a block: blocks human histone lysine methyltransferase G9a; Q96KQ7; G9a H3K9 monomethylation, AlphaScreen, 2 h; Potency, µM (top dose mostly 102 µM), usual class: inhibitors; hit rate 8.8% among 350,000; AID 504332; also: nearly all actives have a fitted effect of over 75% in size
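Step 1: enzyme (final 20 nM) with compound, 15 min RT. Step 2: substrate peptide 500 nM and SAM 20 uM, 2 h RT. Step 3: anti-H3K9me1 antibody and AlphaScreen beads, 10 min, then plate read.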
Each line names hits and unclear results; the compound was inactive in the other large screens; ! = not active in a repeat. Unless noted, calls follow the shape of the dose curve; as a rule, active = well fitted inhibition curve with a large enough effect; inconclusive = small, poorly fitted or top-dose-only effect; inactive = no such curve, though single readings can be large or run the other way.

Cc1cnc(NC(=O)Nc2ccc(Cl)cc2)s1	G9a block 50µM
CCN(CC)CCN1C(=O)C(=O)/C(=C(/O)c2c(C)[nH]c(C(=O)OC)c2C)C1c1cccnc1 (centres undefined)	G9a block inconclusive
CCc1nn2c(=O)cc(COc3ccc(/C=C4\C(=N)N5N=C(C)SC5=NC4=O)cc3)nc2s1	BAZ2B inh 50µM, JMJD2A Tudor inh 56µM (no result: CtBP-E1A inh)
C[C@@](Cc1ccc(O)c(O)c1)(NN)C(=O)O	HP1b chromo inh inconclusive, JMJD2A Tudor inh 79µM, G9a block 3.2µM!
Cn1c(NN)nc2ccccc2c1=O	G9a block 50µM
Cc1ccc(-c2nnc(-c3cccc(Br)c3)o2)cc1	JMJD2A Tudor inh 50µM
CCC(=O)N1N=C(c2ccc(C)o2)CC1c1ccc(N(C)C)cc1 (centres undefined)	BAZ2B inh inconclusive, JMJD2A Tudor inh inconclusive, G9a block 50µM
CN1C(=O)C(Cc2cnc[nH]2)NC1=S (centres undefined)	G9a block 28.2µM (no result: CtBP-E1A inh)
CCc1cccc(CC)c1NC(=O)CSc1nc2ccc(N3C(=O)C4C(C3=O)[C@H]3C=C[C@@H]4C3)cc2s1 (some centres undefined)	G9a block 1.4µM
Cc1cccc(/C=N/n2c(C3CCCCC3)n[nH]c2=S)c1	BAZ2B inh inconclusive, JMJD2A Tudor inh 56µM, G9a block 2.5µM (no result: CtBP-E1A inh)
COC(=O)COc1ccc(NC(=O)C(c2ccccc2)c2ccccc2)cc1	BAZ2B inh inconclusive (no result: CtBP-E1A inh)
COc1cc(/C=C/c2nc3ccccc3c(=O)[nH]2)cc(Cl)c1O	BAZ2B inh inconclusive, G9a block inconclusive
CSc1ccc(S(=O)(=O)N2CCC(C(=O)NCc3ccco3)CC2)cc1	G9a block inconclusive
COc1ccc(NC(=O)CSC2=Nc3ccccc3C3=NC(Cc4ccccc4)C(=O)N23)cc1Cl (centres undefined)	none (no result: Six1-Eya2 blk, CtBP-E1A inh)
CCCCOc1ccc(NC(=O)CCSc2nccn2C)cc1	BAZ2B inh inconclusive, JMJD2A Tudor inh 3.2µM, G9a block 11µM
COc1ccc(C2=C(C)C(=O)N(Cc3ccc(C(=O)Nc4cc(C)ccc4C)cc3)S2(=O)=O)cc1	none (no result: Six1-Eya2 blk, CtBP-E1A inh)
C/C(=N/NC(N)=S)c1ccc(Br)s1	G9a block 15.8µM
CCCCOc1ccc(C(=O)Nc2ccc(CN3CCOCC3)cc2)cc1	none
OCc1ccc2c(c1)c(-c1ccc3c(c1)OCCO3)c(-c1ccccc1)n2-c1ccccc1	Six1-Eya2 blk inconclusive, BAZ2B inh inconclusive, JMJD2A Tudor inh 45µM
S=c1[nH]nc(C2CCCCC2)n1/N=C/c1cccc(Br)c1	G9a block 79µM
O=C(CCS(=O)(=O)c1ccc(Br)cc1)NCc1ccco1	BAZ2B inh 50µM (no result: CtBP-E1A inh)
COc1ccc(CNc2ccc3c(c2)nc(C)n3C)cc1OC	G9a block 40µM
CN(C)C=Nc1ccccc1C1C=NNC1=O (centres undefined)	G9a block 39.8µM (no result: Six1-Eya2 blk, HP1b chromo inh, JMJD2A Tudor inh, CtBP-E1A inh)
CC(NC(=O)c1ccc(N(C)C)cc1)c1ccc(F)cc1 (centres undefined)	none
COc1ccc2c(C)cc(SCC(=O)Nc3cccnc3Cl)nc2c1	none
Cc1cc(Cl)ccc1NC(=O)CCS(=O)(=O)c1cc2c(cc1C)NC(=O)CO2	none (no result: Six1-Eya2 blk, CtBP-E1A inh)
CCOC(=O)CSc1ccc2nnc(-c3cccnc3)n2n1	G9a block 17.8µM
CC1CCN(c2ccc(NC(=O)C3CCCN3S(=O)(=O)c3ccc(F)cc3)cc2)CC1 (centres undefined)	Six1-Eya2 blk inconclusive, BAZ2B inh 45µM, HP1b chromo inh inconclusive, JMJD2A Tudor inh 40µM, G9a block 10µM
CC(C)C1C(=O)NC(=S)N1S(=O)(=O)c1ccc(C(C)(C)C)cc1 (centres undefined)	G9a block 3.2µM
CN(C)c1ccc(CNS(=O)(=O)c2csc(C(N)=O)c2)cc1	G9a block 50µM (no result: CtBP-E1A inh)
O=C(CSc1cccc2cccnc12)Nc1ccccc1F	Six1-Eya2 blk inconclusive, CtBP-E1A inh inconclusive
CCc1ccc(NC(=O)NCCN2CCN(c3ccc(OC)cc3)CC2)cc1	BAZ2B inh inconclusive, G9a block 10µM (no result: CtBP-E1A inh)
Cc1nc(CC(=O)N/N=C/c2ccc(OCC(=O)O)cc2)cs1	BAZ2B inh inconclusive
COc1ccccc1OCc1cc(C(=O)N(C)CCC2CCCCO2)no1 (centres undefined)	none
O=C(NCCCN1CCOCC1)c1ccc2c(=O)n(-c3ccc(F)c(Cl)c3)c(=S)[nH]c2c1	G9a block 39.8µM
NC(=O)C1CCN(C(=O)c2cc3c(s2)CCCC3)CC1	none
O=C(O)c1ccc(B(O)O)cc1	none (no result: Six1-Eya2 blk, BAZ2B inh, CtBP-E1A inh, G9a block)
CC1(C)CC(=O)C(N=Nc2cccc(F)c2C#N)=C(O)C1	BAZ2B inh inconclusive (no result: G9a block)
Cc1ccc(C2CC2c2n[nH]c(=S)n2-c2cccc(Cl)c2)cc1 (centres undefined)	JMJD2A Tudor inh inconclusive, G9a block 10µM
O=C(NC1CC1)c1ccc2c(c1)S(=O)(=O)c1cc(Cl)ccc1C2=O	none (no result: Six1-Eya2 blk, HP1b chromo inh, JMJD2A Tudor inh, CtBP-E1A inh)
COc1ccc(C2=C(C=C(C#N)C#N)C(c3ccccc3C)c3ccccc3O2)cc1OC (centres undefined)	BAZ2B inh inconclusive, JMJD2A Tudor inh inconclusive
CC(=O)Nc1ccc(-n2c(CCC(=O)O)ccc2-c2ccc(C)cc2)cc1	G9a block 14.1µM (no result: Six1-Eya2 blk, CtBP-E1A inh)
COc1cc([N+](=O)[O-])ccc1NC(=S)NNC(=O)c1ccc2c(c1)OCO2	BAZ2B inh inconclusive, HP1b chromo inh inconclusive, JMJD2A Tudor inh 50µM, CtBP-E1A inh inconclusive, G9a block 8.9µM
Cc1cccc(N2CCN(C(=O)C3CCN(c4ncnc5c4nc4n5CCCCC4)CC3)CC2C)c1 (centres undefined)	BAZ2B inh 35µM
COc1ccc(NCC(=O)Nc2ccc(Cl)cc2C)c(OC)c1	BAZ2B inh 50.1µM, HP1b chromo inh inconclusive, JMJD2A Tudor inh 50.1µM, G9a block 1.41µM
Cc1cc(C)cc(NC(=S)/C(=C(\[O-])c2ccc(Cl)s2)[n+]2cccc(C)c2)c1	BAZ2B inh 39.8µM, HP1b chromo inh inconclusive, JMJD2A Tudor inh 50.1µM, G9a block 44.7µM
Cc1cc(N2CCN(C)CC2)nc(=S)[nH]1	G9a block 39.8µM
COc1ccc(C(=O)COC(=O)c2ccccc2NS(=O)(=O)c2ccc(O)c([N+](=O)[O-])c2)cc1	BAZ2B inh 56µM, JMJD2A Tudor inh inconclusive, G9a block inconclusive
COc1ccccc1/C=C(/NC(=O)c1ccccc1)C(=O)NCCCn1ccnc1	none
Cn1c(=O)c2c(ncn2CC(=O)N/N=C/C=C/c2ccccc2)n(C)c1=O	JMJD2A Tudor inh 40µM, G9a block inconclusive
CC(=O)Nc1nonc1-c1nnc(SCc2ccccc2Cl)n1C	none (no result: Six1-Eya2 blk, CtBP-E1A inh)
